Experimental data: the supplement of paper PMC6555819

Tests used:
Experiment in all cases: PBM binding z-score (relative to random genomic background probes); higher = stronger binding; sequences stand for … in GC…GCGATTGACAGCGTAGAATGAAGG
[1] = tested on: FXR:RXRa (NR concentration 270 nM, RXRa partner concentration 90 nM)
Summary of the method: (§1)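 Binding buffer was PBS pH 7.4 with 2% milk, 0.02% Triton X-100, 1 mM DTT, 0.2 mg/mL BSA and 0.4 mg/ml salmon testes DNA. In it, ligand-free nuclear receptor dimers were incubated 1 h on custom Agilent 4×180K protein-binding microarrays carrying double-stranded probes. Antibodies against each partner (one per run) detected binding, and z-scores were calculated against random background probes after regression normalization of scanned fluorescence.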

[2] = tested on: LXRa:RXRa (NR concentration 270 nM, RXRa partner concentration 90 nM)
Summary of the method: as §1

[3] = tested on: LXRa homodimer (NR concentration 270 nM)
Summary of the method: as §1

[4] = tested on: LXRb:RXRa (NR concentration 270 nM, RXRa partner concentration 90 nM)
Summary of the method: as §1

[5] = tested on: PPARa:RXRa (NR concentration 270 nM, RXRa partner concentration 90 nM)
Summary of the method: as §1

[6] = tested on: PPARg:RXRa (NR concentration 180 nM, RXRa partner concentration 90 nM)
Summary of the method: as §1

[7] = tested on: PPARg:RXRa 270nM:90nM, anti-RXR (NR concentration 270 nM, RXRa partner concentration 90 nM)
Summary of the method: as §1

[8] = tested on: PPARg:RXRa 30nM:10nM, anti-RXR (NR concentration 30 nM, RXRa partner concentration 10 nM)
Summary of the method: as §1

[9] = tested on: PPARg:RXRa 90nM:30nM, anti-RXR (NR concentration 90 nM, RXRa partner concentration 30 nM)
Summary of the method: as §1

[10] = tested on: PPARg:RXRa DBDmut IVT, anti-RXR (DBD mutation: RXRa K156A/R161A, NR concentration 270 nM, RXRa partner concentration 90 nM)
Summary of the method: as §1

[11] = tested on: PPARg:RXRa IVT, anti-PPARg (NR concentration 270 nM, RXRa partner concentration 90 nM)
Summary of the method: as §1

[12] = tested on: PPARg homodimer (NR concentration 180 nM)
Summary of the method: as §1

[13] = tested on: PXR:RXRa (NR concentration 270 nM, RXRa partner concentration 90 nM)
Summary of the method: as §1

[14] = tested on: PXR homodimer (NR concentration 270 nM)
Summary of the method: as §1

[15] = tested on: RARa:RXR (NR concentration 270 nM, RXRa partner concentration 90 nM)
Summary of the method: as §1

[16] = tested on: RARa homodimer (NR concentration 270 nM)
Summary of the method: as §1

[17] = tested on: RARb:RXRa (NR concentration 270 nM, RXRa partner concentration 90 nM)
Summary of the method: as §1

| Sequence | PBM binding z-score [1] | PBM binding z-score [2] | PBM binding z-score [3] | PBM binding z-score [4] | PBM binding z-score [5] | PBM binding z-score [6] | PBM binding z-score [7] | PBM binding z-score [8] | PBM binding z-score [9] | PBM binding z-score [10] | PBM binding z-score [11] | PBM binding z-score [12] | PBM binding z-score [13] | PBM binding z-score [14] | PBM binding z-score [15] | PBM binding z-score [16] | PBM binding z-score [17] |
| --- | --- | --- | --- | --- | --- | --- | --- | --- | --- | --- | --- | --- | --- | --- | --- | --- | --- |
| TCGAGAAGGTTACGGGGGCATTCAGGGATGAAGA | 4.57 | 4.21 | 0.687 | 5.72 | 5.32 | 6.1 | 5.94 | 4.28 | 5.29 | 3.48 | 4.73 | 1.82 | 3.71 | 1.24 | 3.78 | 0.65 | 3.65 |
| TCGAGTAGGTTACGGGAGCATTCAGGGATGAAGA | 0.293 | 0.0567 | -0.651 | 0.0342 | 1.82 | 1.59 | 2.09 | 1.25 | 1.7 | 2.84 | 3.32 | -0.122 | 0.0708 | -0.797 | 0.667 | -0.752 | 0.692 |
| TCGAGTAGGTTCCGGGGGCATTCAGGGATGAAGA | 2.36 | 1.8 | 0.316 | 4.06 | 2.5 | 0.485 | 2.22 | 1.38 | 2.24 | 1.44 | 2.23 | 1.05 | 2.68 | 1.13 | 1.96 | -0.469 | 1.17 |
| CTATGTAGGTTAAGGGGTTCATTCAGTTTGAAAG | 2.03 | 3.21 | 2.34 | 3.8 | 4.75 | 7.11 | 6.53 | 4.01 | 6.09 | 6.98 | 6.85 | 1.79 | 5.14 | 12.3 | 3.12 | 1.25 | 1.82 |
| CCGACTAGGTTACGAGGGGGCATTCAGTGCGAAT | 2.03 | 6.99 | 1.82 | 6.19 | 3.16 | 2.68 | 3.48 | 1.66 | 2.47 | 4.63 | 4.93 | 1.66 | 4.6 | 5.23 | 2.64 | 0.38 | 2.02 |
| TCGAGTAGGTTACGGGGGCATTTAGGGATGAAGA | 3.13 | 3 | 0.674 | 5.04 | 4.52 | 6.04 | 5.65 | 2.96 | 4.66 | 5.1 | 5.8 | 1.44 | 3.25 | 1.54 | 3.29 | 0.213 | 2.56 |
| CCGAGTAGGTTACGAGCGGGCATTCAGTGCGAAT | 0.242 | 7.14 | 0.879 | 4.08 | 0.9 | 0.617 | 0.819 | -0.546 | 0.27 | 4.42 | 2.97 | 0.117 | 1.73 | 0.506 | 0.0464 | -0.596 | 0.908 |
| CTCTGTAGGTTAAGGGGGTCATTCAGTTTGAAAG | 5.36 | 5.1 | 3.51 | 6.33 | 5.68 | 6.59 | 6.91 | 4.4 | 6.57 | 5.92 | 6.03 | 3.78 | 6.17 | 12 | 6.17 | 1.78 | 3.6 |
| CTATGTAGGTTAAGGGGGTCATTTAGTTTGAAAG | 5.01 | 4.94 | 3.42 | 6.37 | 5.83 | 8.48 | 7.62 | 6.07 | 7.54 | 7.59 | 7.5 | 3.59 | 5.59 | 10.3 | 5.8 | 1.96 | 3.51 |
| CCGAGTAGGTTACGAGGGGGCATCCAGTGCGAAT | 1.87 | 6.84 | 1.45 | 5.77 | 3.24 | 2.67 | 3.34 | 0.797 | 2.31 | 4.1 | 4.45 | 1.63 | 4.3 | 2.67 | 2.86 | 0.122 | 2.1 |
| CTATGTAGGTTAAGGGGGCCATTCAGTTTGAAAG | 1.41 | 1.83 | 0.578 | 4.2 | 4.65 | 7 | 6.86 | 4.73 | 6.88 | 7.13 | 7.17 | 1.77 | 2.69 | 3.67 | 2.17 | 0.379 | 1.94 |
| CCGAGTAGGTTACGAAGGGGCATTCAGTGCGAAT | 0.672 | 6.11 | -0.15 | 4.02 | 1.83 | 1.04 | 1.55 | -0.292 | 0.939 | 4.07 | 3.33 | 0.383 | 2.86 | 1.4 | 1.04 | 0.184 | 1.56 |
| CCGAGTAGGTTACGAGGGGGAATTCAGTGCGAAT | 0.932 | 1.98 | 0.178 | 3.04 | 2.28 | 1.76 | 2.55 | 0.623 | 1.37 | 4.48 | 4.06 | 0.811 | 1.55 | 0.309 | 1.23 | 0.123 | 1.26 |
| CCGAGTAGGTTACGAGGGGGCATTAAGTGCGAAT | 2.79 | 6.98 | 1.2 | 6.3 | 3.38 | 2.04 | 3.06 | 0.817 | 2.16 | 4.89 | 4.4 | 2.11 | 4.77 | 7.4 | 2.72 | 0.983 | 2.15 |
| CCGAGTAGGTAACGAGGGGGCATTCAGTGCGAAT | 1.91 | 5.77 | 0.734 | 4.7 | 2.83 | 1.05 | 2.41 | 0.082 | 1.9 | 3.83 | 3.65 | 0.975 | 3.42 | 4.31 | 2.24 | 0.592 | 1.31 |
| CCGAGTAGGTTACGAGGGGGCATTCAATGCGAAT | 2.32 | 7.34 | 1.1 | 6.15 | 3.62 | 2.64 | 3.7 | 1.21 | 2.45 | 4.67 | 4.57 | 2.11 | 4.33 | 0.729 | 3.11 | 0.217 | 2.14 |
